Rows were chosen to be rich in hits. Some 15% of all compounds tested hit in one or more screens of this group.
DT40 TDP1 CPT – DT40-hTDP1 cell growth loss with CPT | 12% of 420,000 active | chicken DT40 Tdp1-/-;hTDP1 cells + 20 nM CPT, ATP luminescence, 48 h | AID 686979 | Potency, µM (titrated, usually from 46.2 µM), hits mostly inhibitors; further: nearly all actives have a fitted effect of over 55% in size
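Chicken DT40 Tdp1-/- cells stably complemented with human TDP1 were seeded at 400 cells/well in medium containing 20 nM camptothecin, exposed to pin-transferred compounds, and grown at 37 °C for at least 48 hr. Viability was read as ATP luminescence.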
ELG1 repair inh – inhibitors of ELG1-dependent DNA repair in HEK293T cells. HEK293T ELG1-luciferase reporter, luminescence, 16 h; DNA damage induced by 5-fluorouridine. Potency, µM (doses to about 46.1 µM), most hits filed as inhibitors. 2.3% of 330,000 active. AID 504467; further: nearly all actives have a fitted effect of over 55% in size
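HEK293T cells expressing luciferase-tagged ELG1 (2,000/well) received 5-Fluorouridine plus compound or DMSO for 16 hr at 37 °C. Luciferase was read by ONE-Glo luminescence after 30 min at room temperature.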
12-LOX inh – inhibitors of human 12S-lipoxygenase ALOX12. 1.1% of 580,000 active. AID 1671190. P18054. Potency, µM (doses to about 108 µM), hits mostly inhibitors. purified 12hLO, xylenol orange hydroperoxide absorbance
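Hydroperoxide product was detected by ferrous iron/xylenol orange as the 573 to 405 nm absorbance ratio. Arachidonic acid at 40 uM (final) was turned over for 30 min at room temperature by 150 nM human 12hLO, pH 7.0 Hepes buffer, after 15 min compound preincubation.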
VP16 counter – counter-screen for ROR gamma inhibitors: Gal4-VP16 reporter; Drosophila S2 Gal4-VP16 UAS-luciferase, luminescence, 20 h; Potency, µM (titrated, usually from 53.6 µM), most hits filed as inhibitors; 3.5% of 310,000 active; AID 2546;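 further: Gal4-VP16 expression switched on by copper sulfate through the metallothionein promoter; nearly all actives have a fitted effect of over 50% in size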
DT40 TDP1 no CPT – qHTS for Inhibitors of human tyrosyl-DNA phosphodiesterase 1 (TDP1): qHTS in cells in absence of CPT; 15% of 420,000 active; DT40 Tdp1-/- hTDP1 cells, no CPT, ATP luminescence, 48 h; Potency, µM (titrated, usually from 46.2 µM), actives largely listed as inhibitors; AID 686978, 2013; further: nearly all actives have a fitted effect of over 55% in size
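Readout: luminescence from CellTiter-Glo after 30 min in the dark at RT. Cells: DT40 Tdp1-/- with stable hTDP1, 400/well. Exposure: compounds alone, ≥48 hr, 37 °C.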
RORg inh – inhibitors of mouse ROR gamma transcriptional activity | P51450 | Drosophila S2 Gal4-RORgamma UAS-luciferase reporter, 20 h | Potency, µM (doses to about 53.6 µM), usual class: inhibitors | 5.4% of 310,000 active; further: nearly all actives have a fitted effect of over 60% in size
Target sequence (P51450 whole entry, looked up, the tested form may be a part): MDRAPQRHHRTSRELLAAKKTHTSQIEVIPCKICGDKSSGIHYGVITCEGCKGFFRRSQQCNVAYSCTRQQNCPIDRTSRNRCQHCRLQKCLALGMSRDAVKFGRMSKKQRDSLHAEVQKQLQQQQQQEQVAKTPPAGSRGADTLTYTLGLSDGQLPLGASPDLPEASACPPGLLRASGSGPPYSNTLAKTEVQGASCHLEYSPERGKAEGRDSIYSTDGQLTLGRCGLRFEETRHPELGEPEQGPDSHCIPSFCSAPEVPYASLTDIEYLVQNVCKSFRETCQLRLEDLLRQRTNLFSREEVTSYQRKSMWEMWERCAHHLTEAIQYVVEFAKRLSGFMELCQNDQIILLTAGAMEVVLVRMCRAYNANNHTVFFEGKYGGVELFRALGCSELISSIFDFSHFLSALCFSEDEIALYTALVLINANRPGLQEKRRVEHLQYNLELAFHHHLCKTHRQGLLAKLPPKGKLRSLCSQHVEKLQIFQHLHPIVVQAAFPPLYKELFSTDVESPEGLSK
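In this cell-based reporter format, copper sulfate (700 uM final) drives Gal4–ROR gamma fusion expression from a metallothionein promoter in Drosophila Schneider cells; compounds preincubated 1 hr, reporter read after 20 hr at ambient temperature.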
A number is an active result; 0 = inactive; ? = inconclusive; - = no result shown; ! = not active in a repeat; [ ] = dose if it differs, or a comment. The call rests on the fitted dose curve; in most records, active means well fitted curve in the direction sought with a large enough effect; inconclusive means small, poorly fitted or top-dose-only effect, or another doubt; inactive means no such curve, though single readings can be large; an effect the other way counts as inactive or inconclusive.

SMILES	DT40 TDP1 CPT	ELG1 repair inh	12-LOX inh	VP16 counter	DT40 TDP1 no CPT	RORg inh
COc1ccc2c(c1)c(=O)oc1cc(OCC(=O)N3CCC(C)CC3)ccc12	?	0	-	0	21µM	0
COCc1nnc(NC(=O)c2ccc(S(=O)(=O)N(C)c3ccccc3)cc2)o1	16.4µM	0	0	2.51µM	?	1.58µM
NNC(=O)COc1cccc(C(F)(F)F)c1	0	0	0	0	0	8.9µM
COc1ccc(N2CCN(CC(=O)Nc3cccc(S(=O)(=O)N4CCOCC4)c3)CC2)cc1	?	0	?	0	9.2µM	0
O=C(NC(=S)NNC(=O)c1ccccc1O)c1ccc([N+](=O)[O-])cc1	25.9µM	?	0	0	14.6µM	0
Cc1ccc(CN2CCC(CNC(=O)Nc3cccc(C)c3C)C2)cc1 (stereo not given)	?	-	0	-	?	-
Cc1ccc(C(=O)Nc2cccc(S(=O)(=O)N(C)c3ccccc3)c2)o1	?	?	0	-	?	-
C[C@H](NC(=O)c1nc[nH]c1C(=O)NCCCCCNC(=O)OC(C)(C)C)C(=O)OC(C)(C)C	18µM	5.2µM	0	0	16µM	0
NS(=O)(=O)c1ccc(N/N=C/c2cn(-c3ccccc3)nc2-c2ccccc2)c([N+](=O)[O-])c1	4.11µM	0	?	0	11.6µM	0
C=CCNC(=O)NC(=O)CSc1nc(-c2ccco2)nc2ccccc12	-	-	0	-	-	-
Cc1ccc(Cl)cc1N1CCN(CCNC(=O)Nc2ccccc2Cl)CC1	16µM	-	0	-	12µM	-
N#Cc1ccccc1COC(=O)c1cccc(OC(F)F)c1	-	-	0	-	-	-
O=[N+]([O-])c1ccccc1NC(=S)N/N=C/c1ccc(O)c(O)c1	?	?	?	?	?	10µM
Cc1ccccc1CCNC(=O)c1ccc2c(c1)c(C)c(C)n2Cc1ccccc1	18µM	-	0	-	?	-
O=C(NC(NC(=S)Nc1cccc(Cl)c1)C(Cl)(Cl)Cl)OCc1ccccc1 (stereo not given)	?	0	?	?	18µM	?
Cc1cc2cc(C(c3nnnn3C(C)(C)C)N(Cc3ccco3)CC3CCCO3)c(=O)[nH]c2cc1C (stereo not given)	?	0	0	0	?	0
COc1ccc(CNC(=O)c2scnc2C)cc1OC	-	-	0	-	-	-
O=C(NCc1ccc(F)cc1)C1CCN(S(=O)(=O)c2ccc3c(c2)OCCCO3)CC1	?	?	0	0	?	0
O=c1c2c3c(sc2n2cnnc2n1-c1ccccc1)CCCCC3	-	-	0	-	-	-
CCN(CC)C(=O)CC(C#N)(CC(=O)N(CC)CC)c1nc2ccccc2s1	-	-	0	-	-	-
CNC(=O)c1[nH]cnc1C(=O)NCC(=O)OCc1ccccc1	0	0	0	0	0	0
O=C(NC(Cc1c[nH]c2ccccc12)C(=O)O)OCC1c2ccccc2-c2ccccc21 (stereo not given)	0	-	35µM	-	0	-
CC(=O)Nc1ccc(CN(C)c2c(C)nc3ccc(C(=O)N4CCN(c5ccccc5)CC4)cn23)cc1	23µM	-	0	-	?	-
COCCN(CCOC)S(=O)(=O)c1ccc(C(=O)Nc2sc3c(c2C(N)=O)CCCCC3)cc1	0	?	0	?	?	?
CC(=O)Nc1sc2c(c1C#N)CCCCC2	0	?	0	0	0	?
SMILES	DT40 TDP1 CPT	ELG1 repair inh	12-LOX inh	VP16 counter	DT40 TDP1 no CPT	RORg inh
CS(=O)(=O)Nc1ccc(Cc2ccc(NS(C)(=O)=O)cc2)cc1	0	0	?	?	0	0
CCOC(=O)c1c(CS(=O)(=O)c2ccccc2)n(C)c2cc(Br)c(O)cc12	?	?	0	0	?	?
CCCNC(=O)c1ccc2c(c1)nc(C)n2-c1cccc(C)c1	16µM!	0	0	0	?	0
CCOC(=O)c1c(CSc2ccccc2)oc2ccc(O)cc12	?	0	?	0	20.6µM	0
CCCCn1c(-c2ccccc2)cnc1SCC(=O)NCCc1ccc(OC)c(OC)c1	23.1µM	?	0	?	25.9µM	?
Cc1cc(C)nc(NC(=O)CSc2nc3ccccc3o2)n1	0	?	?	0	0	?
Cc1ccc([C@H]2C[C@H](n3cc(C4CC4)nn3)[C@@H](O)CN2CC2CCCCC2)cc1	?	-	?	-	18µM	-
Cc1ccc(C(=O)N/N=C/c2ccc(N(C)C)cc2)cc1	-	-	0	-	-	-
COCCOC1CCN(Cc2cn(Cc3ccccc3)nc2-c2cc3ccccc3o2)CC1	?	?	0	0	16µM	0
CCOc1cc(CNc2ccc(O)cc2)cc(Cl)c1OCc1ccccc1	21µM	-	0	-	16µM	-
C[C@@H]1CN([C@@H](C)CO)C(=O)c2cc(Br)cnc2O[C@@H]1CN(C)Cc1ccc(Oc2ccccc2)cc1	0	-	0	-	16µM	-
CCn1cc(Br)c(C(=O)Nc2cc(C(F)(F)F)ccc2Cl)n1	-	-	0	-	-	-
C=CCn1c(SCc2c(C)noc2C)nc2sc(C)c(C)c2c1=O	21µM	?	0	0	18µM	0
COc1cccc(CNC(=O)CC2=C3CCCCC3NC2=O)c1OC (stereo not given)	-	-	0	-	-	-
O=c1oc2ccccc2c(N2CCCC2)c1[N+](=O)[O-]	0	0	0	0	0	0
CCOC(=O)c1scc(-c2ccccc2)c1S(=O)(=O)Nc1ccccc1OC	18µM	-	?	-	21µM	-
Cc1oc2cc(OCCN3CCN(CCO)CC3)ccc2c(=O)c1-c1ccc(Br)cc1	-	-	35µM	-	-	-
N#Cc1ccc(C(=O)N2CCOC[C@H](Oc3cnccn3)C2)cc1	-	-	0	-	-	-
CC(C)N(C(=O)CSc1cn(CC(=O)N2CCCCCC2)c2ccccc12)C(C)C	?	-	0	-	18.4µM	-
Cn1c(=O)c2c(ncn2Cc2ccc(Cl)c(Cl)c2)n(C)c1=O	23µM	?	0	?	12µM	0
CC(=C\c1ccccc1)/C=C1/SC(=S)N(C(C(=O)O)C(C)C)C1=O (stereo not given)	0	0	45µM	0	?	0
Cc1onc(-c2ccccc2)c1C(=O)N/N=C/c1cccc(O)c1	0	0	0	0	?	0
CC(=O)Nc1cccc(Nc2nc3ccccc3n3c(C)nnc23)c1	2.59µM	-	0	-	2.31µM	-
Cc1ccc(-n2c(C3CCN(C(=O)Cc4ccc(Cl)cc4)CC3)n[nH]c2=O)cc1	-	-	0	-	-	-

Screening results: PubChem, National Center for Advancing Translational Sciences (NCATS)
